Compounds without any hit were thinned out: in the full panel of roughly 83,000, 20% have a hit.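 Each cell line was grown in a 96-well plate and treated with one concentration of compound for 48 hours. Values below 10 were considered active.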 Active and inactive are the calls of the source.
How the values were obtained:
Assay in all cases: NCI-60 one-dose screen, 48 h (100 = growth as untreated, 0 = no growth, -100 = all killed)
Details in all cases: 10 µM unless noted
DU-145 prostate = tested on: DU-145 prostate
K-562 leukemia = tested on: K-562 leukemia
MALME-3M melanoma = tested on: MALME-3M melanoma
MDA-MB-231 breast = tested on: MDA-MB-231 breast
RXF 393 renal = tested on: RXF 393 renal
SF-268 CNS = tested on: SF-268 CNS
SF-539 CNS = tested on: SF-539 CNS
UACC-257 melanoma = tested on: UACC-257 melanoma
M14 melanoma = tested on: M14 melanoma
HCT-15 colon = tested on: HCT-15 colon
HT29 colon = tested on: HT29 colon
SNB-75 CNS = tested on: SNB-75 CNS
U251 CNS = tested on: U251 CNS
PC-3 prostate = tested on: PC-3 prostate
SK-MEL-5 melanoma = tested on: SK-MEL-5 melanoma
UACC-62 melanoma = tested on: UACC-62 melanoma
LOX IMVI melanoma = tested on: LOX IMVI melanoma
SK-MEL-28 melanoma = tested on: SK-MEL-28 melanoma
SNB-19 CNS = tested on: SNB-19 CNS
SF-295 CNS = tested on: SF-295 CNS

Measured: growth

COc1ccc(/C=C/C(=O)c2ccc(NC(=O)CSc3nnc(-c4ccc(Cl)cc4)n3-c3ccccc3)cc2)cc1
inactive: DU-145 prostate 106% | K-562 leukemia 80.1% | MALME-3M melanoma 118% | MDA-MB-231 breast 91% | RXF 393 renal 104% | SF-268 CNS 96.1% | SF-539 CNS 109% | UACC-257 melanoma 86.7% | M14 melanoma 91.9% | HCT-15 colon 80.5% | HT29 colon 98.7% | SNB-75 CNS 84.2% | U251 CNS 88.2% | PC-3 prostate 84.5% | SK-MEL-5 melanoma 84.1% | UACC-62 melanoma 74.6% | LOX IMVI melanoma 105%

C#CC[C@@H]1C[C@]2(C)[C@H]3CC=C4[C@H]5[C@@H](C)[C@H](C)CC[C@]5(C(=O)NCCCCN)CC[C@@]4(C)[C@]3(C)CC[C@H]2C(C)(C)[C@H]1OC(C)=O
active: K-562 leukemia -26.6%
inactive: DU-145 prostate 58.6% | MALME-3M melanoma 98.9% | MDA-MB-231 breast 39.5% | RXF 393 renal 56.4% | SF-268 CNS 69.8% | SF-539 CNS 84.7% | UACC-257 melanoma 115% | M14 melanoma 66.6% | HCT-15 colon 31.9% | HT29 colon 10.5% | SNB-75 CNS 81.1% | U251 CNS 40.7% | PC-3 prostate 47.5% | SK-MEL-5 melanoma 94.9% | UACC-62 melanoma 106% | LOX IMVI melanoma 18.6% | SK-MEL-28 melanoma 100%

Cc1ccc(Nc2nc(NCCO)c3ccccc3n2)cc1C
inactive: K-562 leukemia 11.1% | MALME-3M melanoma 43.8% | MDA-MB-231 breast 12.6% | RXF 393 renal 42.5% | SF-268 CNS 20.1% | UACC-257 melanoma 62% | HCT-15 colon 15.6% | HT29 colon 12.9% | SNB-75 CNS 39.6% | SNB-19 CNS 57% | U251 CNS 15.1% | PC-3 prostate 35.7% | UACC-62 melanoma 35.7% | SK-MEL-28 melanoma 52.5%
active: DU-145 prostate -14.6% | SF-539 CNS 7% | SK-MEL-5 melanoma -18.6% | LOX IMVI melanoma 8.62%

Oc1[nH]c2ccc(Cl)cc2c1/C=c1/ccc2c(c1)N=C(c1ccc(F)cc1)N=2
inactive: DU-145 prostate 86.3% | K-562 leukemia 16.4% | MDA-MB-231 breast 63.1% | RXF 393 renal 63.4% | SF-268 CNS 77.2% | SF-539 CNS 92.2% | UACC-257 melanoma 70.1% | M14 melanoma 30.4% | HCT-15 colon 19.3% | HT29 colon 62.4% | SNB-75 CNS 55.6% | U251 CNS 72% | PC-3 prostate 48.5% | SK-MEL-5 melanoma 59.3% | UACC-62 melanoma 69% | LOX IMVI melanoma 46.1% | SK-MEL-28 melanoma 53.7%
active: MALME-3M melanoma -3.95%

CC(C)N=C1CCCC1C(=S)SSC(=S)C1CCCC1=NC(C)C (stereo not drawn)
inactive: DU-145 prostate 64.9% | K-562 leukemia 34.9% | MALME-3M melanoma 53.8% | MDA-MB-231 breast 76.9% | RXF 393 renal 78.3% | SF-268 CNS 68.6% | SF-539 CNS 83.4% | UACC-257 melanoma 69.7% | HCT-15 colon 54.6% | HT29 colon 79.1% | SNB-75 CNS 74.3% | SNB-19 CNS 83.5% | U251 CNS 50.3% | PC-3 prostate 47.4% | SK-MEL-5 melanoma 81.6% | UACC-62 melanoma 75% | LOX IMVI melanoma 50.9% | SK-MEL-28 melanoma 81%

CCCCCCCCCCCCCCCCS(=O)(=O)Nc1cc(C(=O)NN)cc(C(=O)NN)c1
inactive: DU-145 prostate 81% | K-562 leukemia 33.9% | MALME-3M melanoma 85.4% | MDA-MB-231 breast 58.2% | RXF 393 renal 94.3% | SF-268 CNS 43.4% | SF-539 CNS 63.7% | UACC-257 melanoma 107% | HCT-15 colon 50.5% | HT29 colon 88% | SNB-75 CNS 94.3% | SNB-19 CNS 52.2% | U251 CNS 47.9% | PC-3 prostate 38.8% | SK-MEL-5 melanoma 73.7% | UACC-62 melanoma 70.3% | LOX IMVI melanoma 70% | SK-MEL-28 melanoma 91.9%

Clc1cc(Br)ccc1-c1ccc(CNCC2CCNCC2)o1
inactive: DU-145 prostate 62.4% | K-562 leukemia 18.9% | MDA-MB-231 breast 50.8% | RXF 393 renal 64.8% | SF-268 CNS 45% | SF-539 CNS 29.6% | UACC-257 melanoma 79.6% | HCT-15 colon 55.1% | HT29 colon 31.7% | SNB-19 CNS 42.1% | U251 CNS 16.9% | PC-3 prostate 54.1% | SK-MEL-5 melanoma 61.5% | UACC-62 melanoma 59.4% | LOX IMVI melanoma 23.4% | SK-MEL-28 melanoma 42.3%
active: MALME-3M melanoma -4.35% | SNB-75 CNS 9.93%

CCCCN(CCCC)CCC(=O)c1ccc(OC)c2ccccc12
inactive: DU-145 prostate 79.4% | K-562 leukemia 67.1% | MALME-3M melanoma 124% | MDA-MB-231 breast 106% | SF-268 CNS 95% | SF-295 CNS 100% | SF-539 CNS 87% | UACC-257 melanoma 86.4% | M14 melanoma 104% | HCT-15 colon 99.7% | HT29 colon 98% | SNB-75 CNS 97.7% | SNB-19 CNS 87% | U251 CNS 86.7% | PC-3 prostate 84.7% | SK-MEL-5 melanoma 101% | UACC-62 melanoma 93.5% | LOX IMVI melanoma 78.9% | SK-MEL-28 melanoma 154%

CC1(C)C(N(O)C(=O)Nc2ccc(Cl)cc2)N(c2ccc(Cl)cc2)C(=O)N1CC(=O)N/N=C/C=C/c1ccc([N+](=O)[O-])o1 (stereo not drawn)
active: MALME-3M melanoma -42.6% | MDA-MB-231 breast -48.7% | RXF 393 renal -77.9% | SF-539 CNS -73.3% | UACC-257 melanoma -33.7% | M14 melanoma -65.6% | HT29 colon -43% | SNB-75 CNS 9.93% | U251 CNS -14.4% | PC-3 prostate 8.77% | SK-MEL-5 melanoma -96.5% | UACC-62 melanoma -40.5% | LOX IMVI melanoma 0.58% | SK-MEL-28 melanoma -55.5%
inactive: DU-145 prostate 12.5% | K-562 leukemia 13.1% | SF-295 CNS 54.9% | HCT-15 colon 37.5% | SNB-19 CNS 48.5%
